# Inconclusive results are not listed. A call without a number means that no potency is given here. Calls of active or inactive are those of the source. The call rests on the fitted dose curve; in most records, active means well fitted curve in the direction sought with a large enough effect; inconclusive means small, poorly fitted or top-dose-only effect, or another doubt; inactive means no such curve, though single readings can be large; an effect the other way counts as inactive or inconclusive.
# Tests used:
# [1] = target: Voltage-gated inwardly rectifying potassium channel KCNH2 (Homo sapiens) (UniProt Q12809); experiment: qHTS Assay for Small Molecule Inhibitors of the Human hERG Channel Activity (AID 588834);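 further: lower thallium flux fluorescence means stronger hERG block; nearly all actives have a fitted effect of over 50% in size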
# In short: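 Cells were infected with hERG-BacMam virus for 4 hrs at room temperature, grown overnight, then seeded at 2000/well. After dye loading and roughly 10 min compound treatment, thallium influx was triggered and fluorescence recorded.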
# [2] = target: Luciferin 4-monooxygenase (Photinus pyralis) (UniProt P08659); experiment: Biochemical firefly luciferase enzyme assay for NPC (AID 624030); further: nearly all actives have a fitted effect of over 70% in size
# In short: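 Direct inhibition of firefly luciferase enzyme (10 nM final, 50 mM Tris Acetate) assessed by luminescence within 5 minutes. Percent activity scaled between DMSO and PTC124 positive control, with concentration-effect curves classified by fit quality and response.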
# [3] = S16 Schwann cell viability assay (CellTiter-Glo assay) (AID 624031); further: nearly all actives have a fitted effect of over 70% in size
# In short: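 Concentration-effect curves come from CellTiter-Glo luminescence of S16 rat Schwann cells after 24 h compound exposure. Each reading was normalized to DMSO wells (0%) and wells without cells, and curves were ranked by r2 and response magnitude.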
# [4] = S16 Schwann cell PMP22 intronic element firefly luciferase assay (AID 624032); further: nearly all actives have a fitted effect of over 30% in size
# In short: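 Luciferase reporter of PMP22 intronic-element expression in stably transfected S16 rat Schwann cells, read by ONE-Glo luminescence after 24 h compound exposure at 37 C. Activity scaled between DMSO (0%) and positive-control PTC124; concentration-effect curves quality-classified.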
# Potency means the concentration at half of the fitted maximal effect.
# Sequence of Voltage-gated inwardly rectifying potassium channel KCNH2 (Homo sapiens) (Q12809 whole entry, looked up): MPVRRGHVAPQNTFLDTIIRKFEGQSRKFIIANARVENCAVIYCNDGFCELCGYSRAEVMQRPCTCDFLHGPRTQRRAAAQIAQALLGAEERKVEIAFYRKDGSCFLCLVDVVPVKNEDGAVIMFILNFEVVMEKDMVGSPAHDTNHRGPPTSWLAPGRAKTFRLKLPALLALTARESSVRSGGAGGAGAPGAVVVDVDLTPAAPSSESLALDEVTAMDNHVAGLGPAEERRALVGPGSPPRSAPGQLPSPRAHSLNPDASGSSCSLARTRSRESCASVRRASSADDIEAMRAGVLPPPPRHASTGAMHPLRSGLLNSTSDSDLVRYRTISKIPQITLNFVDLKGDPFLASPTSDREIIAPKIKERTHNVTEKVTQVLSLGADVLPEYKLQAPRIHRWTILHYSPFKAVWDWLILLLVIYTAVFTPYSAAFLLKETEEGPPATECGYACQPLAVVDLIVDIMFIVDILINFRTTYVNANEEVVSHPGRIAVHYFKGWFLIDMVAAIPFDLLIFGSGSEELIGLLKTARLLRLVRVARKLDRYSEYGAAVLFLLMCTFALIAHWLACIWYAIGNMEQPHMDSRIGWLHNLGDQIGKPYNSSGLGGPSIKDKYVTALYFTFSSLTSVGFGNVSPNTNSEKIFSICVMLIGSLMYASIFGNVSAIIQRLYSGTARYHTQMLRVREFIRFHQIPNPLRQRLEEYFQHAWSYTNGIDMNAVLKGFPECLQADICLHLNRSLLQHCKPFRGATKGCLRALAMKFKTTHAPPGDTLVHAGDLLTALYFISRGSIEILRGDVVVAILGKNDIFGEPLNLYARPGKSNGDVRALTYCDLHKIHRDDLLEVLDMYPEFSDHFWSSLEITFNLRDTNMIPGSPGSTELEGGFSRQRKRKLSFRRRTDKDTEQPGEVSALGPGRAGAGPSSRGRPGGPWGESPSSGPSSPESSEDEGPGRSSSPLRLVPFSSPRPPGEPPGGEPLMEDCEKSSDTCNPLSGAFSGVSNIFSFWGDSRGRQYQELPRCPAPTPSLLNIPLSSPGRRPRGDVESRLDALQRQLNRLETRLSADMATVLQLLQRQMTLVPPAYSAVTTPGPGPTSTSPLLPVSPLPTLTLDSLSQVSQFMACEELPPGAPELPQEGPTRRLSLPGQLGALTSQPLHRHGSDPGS
# Sequence of Luciferin 4-monooxygenase (Photinus pyralis) (P08659 whole entry, looked up): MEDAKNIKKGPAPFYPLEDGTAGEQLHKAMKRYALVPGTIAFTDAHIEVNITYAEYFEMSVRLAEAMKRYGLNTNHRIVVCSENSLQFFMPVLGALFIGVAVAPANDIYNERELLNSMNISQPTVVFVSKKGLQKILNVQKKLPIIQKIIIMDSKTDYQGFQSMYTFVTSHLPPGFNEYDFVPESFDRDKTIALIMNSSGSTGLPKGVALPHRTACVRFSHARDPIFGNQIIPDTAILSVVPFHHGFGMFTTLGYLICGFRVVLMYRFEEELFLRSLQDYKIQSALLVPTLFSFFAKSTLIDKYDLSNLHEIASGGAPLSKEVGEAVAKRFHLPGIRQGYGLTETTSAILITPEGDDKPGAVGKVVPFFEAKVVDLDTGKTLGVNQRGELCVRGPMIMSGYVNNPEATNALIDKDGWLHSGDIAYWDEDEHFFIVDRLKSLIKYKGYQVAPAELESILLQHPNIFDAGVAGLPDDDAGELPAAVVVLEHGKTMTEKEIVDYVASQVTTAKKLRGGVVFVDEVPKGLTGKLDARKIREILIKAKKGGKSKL
SMILES,Potency [1],Potency [2],Potency [3],Potency [4]
C[N+]1(C)CCCCC1COC(=O)C(O)(c1ccccc1)c1ccccc1 (configuration not stated),inactive,inactive,inactive,inactive
CCNC(C)Cc1cccc(C(F)(F)F)c1 (configuration not stated),–,inactive,inactive,inactive
C/C(=C\c1csc(C)n1)[C@@H]1C[C@@H]2O[C@]2(C)CCC[C@H](C)[C@H](O)[C@@H](C)C(=O)C(C)(C)[C@@H](O)CC(=O)O1,inactive,inactive,–,57.3 nM (active)
CC1CCC(C(C)C)C(OC(=O)c2ccccc2N)C1 (configuration not stated),inactive,inactive,inactive,inactive
c1ccc(C2(N3CCCC3)CCCCC2)cc1,–,inactive,inactive,–
O=S(=O)(O)c1cc(O)ccc1O,inactive,inactive,inactive,inactive
CNC(=O)OCC[N+](C)(C)C,–,inactive,inactive,–
O=[N+]([O-])c1cc(I)c(O)c(I)c1,inactive,–,inactive,inactive
Clc1ccc(Cl)cc1,inactive,inactive,inactive,inactive
CC(C)[C@@]1(NC(=O)[C@@H]2C[C@@H]3c4cccc5[nH]cc(c45)C[C@H]3N(C)C2)O[C@@]2(O)[C@@H]3CCCN3C(=O)[C@H](Cc3ccccc3)N2C1=O,–,inactive,–,–
C=CCN(C1=NCCN1)c1c(Cl)cccc1Cl,–,inactive,inactive,–
C#CC(C)(O)CC (configuration not stated),inactive,inactive,inactive,inactive
c1ccc2sc(SNC3CCCCC3)nc2c1,inactive,–,inactive,inactive
COC([CH2][Hg])CNC(=O)c1ccccc1OCC(=O)O (configuration not stated),inactive,–,inactive,–
O=c1c2ccccc2[se]n1-c1ccccc1,–,8.09 µM (active),12.8 µM (active),–
CCC1C(C)=NN=C(c2ccc(OC)c(OC)c2)c2cc(OC)c(OC)cc21 (configuration not stated),inactive,inactive,inactive,7210 nM (active)
[N-]=[N+]=CC(=O)OCC(N)C(=O)O (configuration not stated),inactive,inactive,inactive,inactive
F/C(COc1ccc2c(c1)[nH]c1ccccc12)=C1/CN2CCC1CC2,22.4 µM (active),–,–,inactive
O=C(NC(=O)c1c(F)cccc1F)Nc1ccc(Cl)c(Oc2ncc(C(F)(F)F)cc2Cl)c1,inactive,inactive,inactive,inactive
CN1[C@@H]2CC[C@H]1CC(OC1c3ccccc3CCc3ccccc31)C2 (some centres not stated),8.91 µM (active),inactive,–,inactive
CC12NC(Cc3ccccc31)c1ccccc12 (configuration not stated),–,inactive,–,inactive
C=CCC1(C(C)CCC)C(=O)N=C(S)NC1=O (configuration not stated),inactive,inactive,inactive,inactive
C[N+]1(C)C2CCC1CC(OC(=O)c1c[nH]c3ccccc13)C2 (configuration not stated),–,inactive,inactive,–
CN1c2ccccc2C(NCCCCCCC(=O)O)c2ccc(Cl)cc2S1(=O)=O (configuration not stated),–,inactive,inactive,inactive
c1cc2c(c(NC3=NCCN3)c1)CCCC2,–,inactive,inactive,–
[Cl-].[Cl-].[Hg+2],–,12.8 µM (active),2.56 µM (active),809 nM (active)
O=C(CCl)c1ccc(Oc2ccc(C(=O)CCl)cc2)cc1,inactive,–,inactive,inactive
Cc1sc2ccccc2c1CC1=NCCN1,–,inactive,inactive,inactive

# — PubChem BioAssay (NCATS)
